TDP1 cell noCPT – qHTS for Inhibitors of human tyrosyl-DNA phosphodiesterase 1 (TDP1): qHTS in cells in absence of CPT. AID 686978, 2013. Potency, µM (titrated, usually from 46.2 µM), for inactives: top-dose activity change, negative = growth inhibition, hits mostly inhibitors. DT40 Tdp1-/- hTDP1 cells, no CPT, ATP luminescence, 48 h. 420,000 compounds, 15% hits; further: potency means the concentration at half of the fitted maximal effect; nearly all actives have a fitted effect of over 55% in size
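A cellular qHTS used chicken DT40 cells lacking endogenous Tdp1 but carrying stably transfected human TDP1. Compounds were applied without camptothecin, and cell growth kinetics were judged by ATP-dependent luminescence after ≥48 hr.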
HT1080NT lethal – qHTS for induction of synthetic lethality in tumor cells producing 2HG: qHTS for the HT-1080-NT fibrosarcoma cell line. HT-1080-NT fibrosarcoma viability, CellTiter-Glo ATP luminescence, 48 h. Potency, µM (series often up to 46.1 µM), for inactives: top-dose activity, negative = less viability, actives largely listed as cytotoxic. AID 686970, 2013. 360,000 compounds, 1.6% hits;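 further: NT is the 2HG producing partner of a matched IDH1 knockdown line; potency means the concentration at half of the fitted maximal effect; 0% = DMSO-treated cells and -100% = media-only wells without cells; nearly all actives have a fitted effect of over 55% in size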
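Compounds were tested in concentration-response format on HT-1080-NT cells for 48 hours at 37 degrees C. Cell viability came from CellTiter-Glo luminescence; curves were classified by r2, response magnitude and activity.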
12-LOX inh – Primary qHTS assay for inhibitors of human arachidonate 12S-lipoxygenase (ALOX12): Round 2. purified 12hLO, xylenol orange hydroperoxide absorbance. Polyunsaturated fatty acid lipoxygenase ALOX12 (Homo sapiens), P18054. Potency, µM (doses to about 108 µM), without a hit: at the highest dose activity change, negative = inhibition, most hits filed as inhibitors. 580,000 compounds, 1.1% hits. AID 1671190, 2021; further: potency means the concentration at half of the fitted maximal effect
Target sequence (P18054 whole entry, looked up): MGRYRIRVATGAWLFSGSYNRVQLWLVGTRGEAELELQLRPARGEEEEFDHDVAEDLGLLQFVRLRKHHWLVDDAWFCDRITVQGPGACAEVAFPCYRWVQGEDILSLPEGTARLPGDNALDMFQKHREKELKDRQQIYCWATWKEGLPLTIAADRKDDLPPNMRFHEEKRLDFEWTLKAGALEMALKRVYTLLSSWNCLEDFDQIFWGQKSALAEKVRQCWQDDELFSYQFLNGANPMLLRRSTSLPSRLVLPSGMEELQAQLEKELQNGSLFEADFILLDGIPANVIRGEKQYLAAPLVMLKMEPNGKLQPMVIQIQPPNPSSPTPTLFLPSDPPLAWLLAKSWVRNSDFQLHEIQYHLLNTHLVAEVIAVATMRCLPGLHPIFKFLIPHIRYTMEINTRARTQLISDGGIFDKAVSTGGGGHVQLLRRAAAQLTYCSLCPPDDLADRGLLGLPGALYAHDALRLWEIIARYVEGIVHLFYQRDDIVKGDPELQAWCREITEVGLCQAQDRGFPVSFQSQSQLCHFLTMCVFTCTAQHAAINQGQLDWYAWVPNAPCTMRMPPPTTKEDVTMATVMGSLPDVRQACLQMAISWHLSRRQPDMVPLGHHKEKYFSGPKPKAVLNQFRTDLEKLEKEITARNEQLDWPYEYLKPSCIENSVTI
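Hydroperoxide product was detected by ferrous iron/xylenol orange as the 573 to 405 nm absorbance ratio. Arachidonic acid at 40 uM (final) was turned over for 30 min at room temperature by 150 nM human 12hLO, pH 7.0 Hepes buffer, after 15 min compound preincubation.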
HT1080 IDH1KD tx – qHTS for induction of synthetic lethality in tumor cells producing 2HG: qHTS for the HT-1080-IDH1KD cell line; HT-1080 IDH1 knockdown viability, ATP luminescence, 48 h; Potency, µM (doses to about 46.1 µM), for the others: at the highest dose activity, negative = toxicity, most hits filed as cytotoxic; 360,000 compounds, 2% hits; AID 686971, 2013;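 further: potency means the concentration at half of the fitted maximal effect; 0% = DMSO wells and -100% = cell-free medium wells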
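% activity derives from luminescence (CellTiter-Glo), normalised to DMSO and no-cell wells. HT-1080-IDH1KD cells, 750/well, had 48 h compound exposure at 37 °C.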
IL-1B inflam inh – qHTS for Inhibitors of Inflammasome Signaling: IL-1-beta AlphaLISA Primary Screen. THP-1 LPS/ATP IL-1B secretion, AlphaLISA, 16 h; active compounds read low. AID 743279, 2014. 360,000 compounds, 4.7% hits. activity change, % at 57.5 µM; in the data active means activity change below about -50%; inconclusive means mostly about -30% to -49%
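THP-1 cells pretreated 1 hr with compounds (up to 57.5 uM final), then stimulated with LPS (250 ng/mL final) plus ATP (1.25 mM final); secreted IL-1B measured by AlphaLISA after 16 hr, decreased signal indicating inhibition.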
TDP1 cell CPT – qHTS for Inhibitors of human tyrosyl-DNA phosphodiesterase 1 (TDP1): qHTS in cells in presence of CPT | Potency, µM (doses to about 46.2 µM), inactives show at the top dose activity change, negative = growth inhibition, actives largely listed as inhibitors | chicken DT40 Tdp1-/-;hTDP1 cells + 20 nM CPT, ATP luminescence, 48 h | 420,000 compounds, 12% hits; further: potency means the concentration at half of the fitted maximal effect; nearly all actives have a fitted effect of over 55% in size
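Chicken DT40 Tdp1-/- cells complemented with human TDP1, 400 cells/well, exposed to compounds plus 20 nM camptothecin for at least 48 h at 37 C; viability read as ATP content by CellTiter-Glo luminescence.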
Starred values were filed as active, the others as inactive; i = inactive; ? = inconclusive; . = not tested or not shown; [ ] = another dose, or the depositor's remark. Shown is part of a subset that was picked to be rich in hits. Unless noted, the call rests on the fitted dose curve; in most records, active means well fitted curve in the direction sought with a large enough effect; inconclusive means small, poorly fitted or top-dose-only effect, or another doubt; inactive means no such curve, though single readings can be large; an effect the other way counts as inactive or inconclusive. Unless noted, on the % scale 0 is the no-effect control and ±100 the full control effect.

SMILES	TDP1 cell noCPT	HT1080NT lethal	12-LOX inh	HT1080 IDH1KD tx	IL-1B inflam inh	TDP1 cell CPT
N#CC(=Cc1ccc(O)c(O)c1)C(=O)NCc1ccccc1	?	.	27%[57.4 µM]	.	.	?
O=C(COc1ccc(Br)cc1CO)Nc1ccc(F)cc1	-21%	13%	-6%	5%	-12	-13%
Cc1ccc(CSc2nc3ccncc3n2Cc2nc(-c3ccc(Cl)cc3)oc2C)cc1	?	.	0%	.	.	?
C[C@@H](NC(=O)C1CCCCC1)c1onc(-c2ccc(Cl)cc2)c1C(=O)O	.	.	10%[176 µM]	.	.	.
CCC(C(=O)Nc1ccncc1)c1ccccc1 (configuration not stated)	16µM*	5%	10%	4%	47	?
O=C(Nc1cc(C(F)(F)F)ccc1Cl)c1cnn(-c2ccccc2)c1-n1cccc1	23µM*	.	-13%	.	.	23µM*
CCOc1cc(/C=C2/C(=O)ON=C2C)ccc1O	5%	8%	?	-1%	-10	-17%
COc1ccc(C(=O)N[C@H](C(=O)Nc2nc3c(s2)CCCC3)C(C)C)cc1	23µM*	-2%	?	1%	-25	?
CCc1cccc(CC)c1NC(=O)c1c(C)oc2ccc(O)c(CN3CCOCC3)c12	?	.	-12%	.	.	?
C=CCn1c2ccccc2c(=O)c2cc(C#CC[C@@H](C)O)ccc21	10µM*	-11%	-22%	-2%	-67*	8.2µM*
CCN(C(=O)COC(=O)c1cccc2c(=O)c(C)c(-c3ccccc3)oc12)c1ccccc1	.	.	18%	.	.	.
COc1ccc(-c2nc(C#N)c(NCc3ccccc3)o2)cc1	.	.	11%	.	.	.
Cc1noc(C)c1S(=O)(=O)N1CCC2(CC1)CC(N1CCN(C(C)C)CC1)CCO2 (configuration not stated)	.	.	0%	.	.	.
Cc1nc(C)c(-c2csc(Nc3ccc(Cl)cn3)n2)s1	?	-22%	-16%	-25%	22	18µM*
COc1ccc(C(=O)NCCc2csc(-c3ccc(Cl)cc3)n2)cc1	18µM*	.	-25%	.	.	?
O=C(CCNc1cccc(Cl)c1)c1ccco1	8.2µM*	?	7%	?	4	7.3µM*
O=C(NCc1cccnc1)c1ccc(N2CC3CC(C2)[C@H]2CCCC(=O)N2C3)nc1 (some centres not stated)	.	.	57%	.	.	.
O=C(Nc1sc2c(c1C(=O)NCCCO)CCCC2)c1ccccc1	-25%	-5%	?	-13%	-69*	-27%
CCc1ccccc1NC(=O)c1nc2ccccc2nc1N1CCCC1	.	.	1%	.	.	.
C=CCc1cccc2cc(C(=O)NCCc3c(C)[nH]c4c(C)cccc34)c(=O)oc12	.	.	-6%	.	.	.
COc1cccc(-c2nc(-c3ccccc3)c(-c3ccccc3)[nH]2)c1OCC(=O)O	-25%	-4%	?	-12%	11	-8%
CCCCn1c(CNC(=O)C23CC4CC(CC(C4)C2)C3)nnc1SC(C)CC (configuration not stated)	21µM*	?	?	?	-16	23µM*
Cc1ccc(C)c(Cn2c(C(C)NC(=O)c3ccccc3)nc3ccccc32)c1 (configuration not stated)	21µM*	.	-24%	.	.	?
COc1ccc(Br)c(C(=O)Nc2cc3c(cc2N2CCCC2)n(C)c(=O)c(=O)n3C)c1	21µM*	.	32%	.	.	16µM*
Cc1ccc(C(=O)Nc2nc(C(N)Cc3ccc(C(F)(F)F)cc3)cs2)cc1 (configuration not stated)	?	?	10%	16µM*	-65*	?
SMILES	TDP1 cell noCPT	HT1080NT lethal	12-LOX inh	HT1080 IDH1KD tx	IL-1B inflam inh	TDP1 cell CPT
O=C(c1cc(=O)c2cc(Cl)ccc2o1)N(Cc1ccccc1)Cc1ccco1	.	.	-6%	.	.	.
COc1cc(CC(=O)NCC2CCCCC2)cc(OC)c1OC	1%	13%	7%	17%	18	-8%
Cn1c(=O)c2c(nc(N3CCN(Cc4ccccc4)CC3)n2CC(=O)c2ccccc2)n(C)c1=O	0%	12%	16%	-2%	12	-21%
Cc1ccc(/C=N/NC(=O)c2c(C)nc3ccc(Br)cn23)cc1	0.58µM*	1.3µM*	-5%	0.58µM*	71	0.73µM*
O=C(NCCN1C(=O)S/C(=C\c2ccc(Cl)c([N+](=O)[O-])c2)C1=O)C1=COCCO1	8.2µM*	15µM*	?	?	-103*	21µM*
OC[C@H]1O[C@@H](c2nc(-c3cccc4ccccc34)no2)[C@H](O)[C@@H]1O	15µM*	?	-6%	-16%	-68*	?
COc1ccc(NC(=O)Nc2c(C)n(C)n(-c3ccccc3)c2=O)cc1OC	19%	7%	2%	-4%	i	14%
CN(C(=O)c1cc2cc(Br)ccc2oc1=O)C1CCCCC1	.	.	14%	.	.	.
COc1nc(Nc2cccc(C)c2)nc(N2CCCCC2)n1	16µM*	3%	?	18%	12	18µM*

Source: PubChem (National Center for Advancing Translational Sciences (NCATS))
